The test system of the first test is Plasmodium falciparum. Description: GSK_TCMDC: Inhibition of Plasmodium falciparum 3D7 in whole red blood cells, using parasite LDH activity as an index of growth. Test compounds present at 2uM. The class given is functional.
For `CC(C)NCC(O)Cn1c2ccc(Br)cc2c2cc(Br)ccc21` (stereo not drawn), the Inhibition (as a rule, the percentage by which the read-out fell short of the control) is given as 99%.

`O=C(Nc1cccc(-c2ccc(-c3nc4cc(F)ccc4[nH]3)cc2)c1)c1ccncc1`: the Inhibition worked out at 100%.

`Cl.Clc1ccc(OCCC2CCN(CCCCCCN3CCCCC3)CC2)cc1Cl` returned an Inhibition of 97%.

`NC1CCN(Cc2ccc(-c3ccc(-c4nc5ccccc5[nH]4)s3)cc2)C1.O=C(O)C(F)(F)F` (stereo not drawn) displayed an Inhibition of 100%.

In the case of `Cc1nc(C)c(-c2ccc(C(=O)c3ccccc3)cc2)c(O)c1Br`, the Inhibition is on record as 95%.

For `COc1ccc2[nH]ccc(=NN=Cc3ccccc3)c2c1`, the Inhibition was 100%.

The compound `COC(=O)c1cc(/C(C)=N/Nc2nc3ccccc3[nH]2)ccc1O` came in with an Inhibition of 100%.

For `CN1CCC(N2CCN(Cc3ccc(-c4cccc(-c5nc6ccccc6[nH]5)c4)cc3)CC2)CC1.O=C(O)C(F)(F)F`, the Inhibition stood at 99%.

`N=C(N)Nc1nc(-c2ccc(NC(=O)Nc3cccc(-c4csc(NC(=N)N)n4)c3)cc2)cs1`: the Inhibition is given as 94%.

For `CCC(CC)n1c(COC)cc2c3c(N)nc(N)nc3ccc21`, the Inhibition was determined as 95%.

For the compound `Cc1cc(N[C@@H](CC(C)C)C(=O)NC2CCCC2)nc(NCC2CCCCC2)n1.O=C(O)C(F)(F)F`, the Inhibition is reported as 100%.

Consider `CCOC(=O)c1c(CSc2ccccc2)oc2cc(CN(C)C)c(O)c(Cl)c12`, for which the Inhibition amounted to 99%.

In the case of `O=C(Nc1ccc(-c2cccc(-c3nc4cc(C(F)(F)F)ccc4[nH]3)c2)cc1)c1csnn1`, the Inhibition is recorded as 98%.

The compound `CC(C)(C)c1ccc(NC(=O)c2ccc(CN3CCCN(Cc4cccc(C#N)c4)CC3)cc2)cc1.O=C(O)C(F)(F)F` registered an Inhibition of 99%.

`COc1ccc(S(=O)(=O)NC2CCN(CCCOc3ccnc4cc(Cl)ccc34)C2)cc1OC` (stereo not drawn) had an Inhibition of 91%.

`N#Cc1cccc(NC(=O)Nc2ccc(-c3csc(-c4nc5ccccc5[nH]4)c3)cc2)c1`: the Inhibition came to 100%.

In turn, `CCc1ccnc2c(N3CCCC3=O)cc(C(=O)N[C@@H](Cc3ccccc3)[C@H](O)CNC3CCOCC3)cc12.O=CO` had an Inhibition of 99%.

Compound `CN(C)CCN(C)Cc1cccc(-c2cccc(NC(=O)c3cccc(C#N)c3)c2)c1.O=C(O)C(F)(F)F` gave an Inhibition of 92%.

As to `Cc1ccc(-c2ccc3c(c2)C=C(C(=O)NC2CCN(CCNC(=O)c4cccs4)CC2)CCC3)cc1.O=C(O)C(F)(F)F`, the Inhibition was 90%.

`Nc1cccc(CNCc2cccc(-c3ccc(-c4nc5cc(C(F)(F)F)ccc5[nH]4)cc3)c2)c1.O=C(O)C(F)(F)F` returned an Inhibition of 100%.

The compound `COc1ccc(C(C(=O)NC2CCN(C[C@H](O)c3ccnc4ccc(OC)cc34)CC2)N2CCc3ccccc3C2)cc1` (stereo partly drawn) registered an Inhibition of 96%.

Compound `CC(=O)N(C)c1cccc(C(=O)Nc2cccc(-c3ccc(-c4nc5cc(C(F)(F)F)ccc5[nH]4)cc3)c2)c1` gave an Inhibition of 90%.

`CN(CCCc1c[nH]c2ccccc12)CC1CCN(C(=O)/C=C/c2ccc(Cl)c(Cl)c2)CC1` displayed an Inhibition of 99%.

In turn, `O=C(NCCCCN1CCN(c2cccc3c2CCCC3)CC1)c1ccc(NC(=O)c2ccc(Cl)cc2)cc1` came in with an Inhibition of 100%.

In turn, `COC(=O)c1cccc(NC(=O)NC2CCN(c3ccnc(Nc4cc(OC)c(OC)c(OC)c4)n3)C2)c1` (stereo not drawn) returned an Inhibition of 99%.

The compound `CCCCCCN1CCC(NCc2cccc(C(F)(F)F)c2)CC1.O=C(O)C(F)(F)F` displayed an Inhibition of 100%.

Compound `Cc1nc(N)nc(N)c1CCCOc1cccc(Cl)c1` showed an Inhibition of 96%.

`CCOc1cc(C(=O)NCCN2CCCCC2)ccc1-c1nc2cc(Cl)ccc2[nH]1` returned an Inhibition of 99%.

As to `O=C(NCCCCN1CCC(c2ccc3ccccc3c2)CC1)c1ccc(NC(=O)c2ccc(Cl)cc2)cc1`, the Inhibition is given as 100%.

Take `COc1ccc(CN2CCC(NCc3cccc(-n4ccnc4)c3)CC2)cc1.O=C(O)C(F)(F)F`: the Inhibition is 100%.

`CCCCCC1c2[nH]c3ccccc3c2CCN1C(=O)OCc1ccccc1` (stereo not drawn) showed an Inhibition of 93%.

Take `COc1ccc2nccc(NC(=O)N3CCC(NCc4cc5c(F)ccc(F)c5[nH]4)CC3)c2n1.O=C(O)C(=O)O`: the Inhibition was 99%.

Consider `CCCCc1ccc(Cc2cnc3nc(N)nc(N)c3c2C)cc1`, for which the Inhibition was determined as 96%.

For the compound `CCc1ccc(C2CCN(CCCCNC(=O)c3ccc(-c4ccc(C(F)(F)F)cc4)cc3)CC2)c(OCCO)c1.Cl`, the Inhibition came to 100%.

Regarding `CN(Cc1cccc(F)c1)C1CCN(c2cc(NC(=O)c3ccc(F)cc3)ccn2)C1.O=C(O)C(F)(F)F` (stereo not drawn), the Inhibition was found to be 83%.

The compound `CC(C)CNCc1ccc(-c2ccccc2CNC2CCN(Cc3ccccc3)CC2)cc1.O=C(O)C(F)(F)F` gave an Inhibition of 100%.

`OC1=C2C(=Nc3ccccc3SC2c2cccs2)c2ccccc21` (stereo not drawn): the Inhibition is reported as 96%.

`Cl.Oc1ccc(C2CNCCc3c2cc(O)c(OCc2ccccc2)c3Cl)cc1` (stereo not drawn): the Inhibition came out at 98%.

As for `Cl.N#Cc1ccc2c(c1)CCN(CCC1CCC(NC(=O)/C=C/c3ccc(Cl)c(Cl)c3)CC1)CC2` (stereo not drawn), the Inhibition is 100%.

The test system of another test is Plasmodium falciparum. Description: GSK_TCMDC: Inhibition of Plasmodium falciparum Dd2 in whole red blood cells, using parasite LDH activity as an index of growth. Test compounds present at 2uM. It is filed as functional.
As for `CC(C)NCC(O)Cn1c2ccc(Br)cc2c2cc(Br)ccc21` (stereo not drawn), the Inhibition was 100%.

In turn, `O=C(Nc1cccc(-c2ccc(-c3nc4cc(F)ccc4[nH]3)cc2)c1)c1ccncc1` had an Inhibition of 96%.

`Cl.Clc1ccc(OCCC2CCN(CCCCCCN3CCCCC3)CC2)cc1Cl` came in with an Inhibition of 36%.

For `NC1CCN(Cc2ccc(-c3ccc(-c4nc5ccccc5[nH]4)s3)cc2)C1.O=C(O)C(F)(F)F` (stereo not drawn), the Inhibition is 99%.

For the compound `Cc1nc(C)c(-c2ccc(C(=O)c3ccccc3)cc2)c(O)c1Br`, the Inhibition came out at 96%.

`COc1ccc2[nH]ccc(=NN=Cc3ccccc3)c2c1`: the Inhibition was 99%.

Take `COC(=O)c1cc(/C(C)=N/Nc2nc3ccccc3[nH]2)ccc1O`: the Inhibition worked out at 75%.

As for `CN1CCC(N2CCN(Cc3ccc(-c4cccc(-c5nc6ccccc6[nH]5)c4)cc3)CC2)CC1.O=C(O)C(F)(F)F`, the Inhibition came out at 100%.

On to `N=C(N)Nc1nc(-c2ccc(NC(=O)Nc3cccc(-c4csc(NC(=N)N)n4)c3)cc2)cs1`, for which the Inhibition came out at 80%.

`CCC(CC)n1c(COC)cc2c3c(N)nc(N)nc3ccc21`: the Inhibition is 0%.

Take `Cc1cc(N[C@@H](CC(C)C)C(=O)NC2CCCC2)nc(NCC2CCCCC2)n1.O=C(O)C(F)(F)F`: the Inhibition came to 88%.

Compound `CCOC(=O)c1c(CSc2ccccc2)oc2cc(CN(C)C)c(O)c(Cl)c12` displayed an Inhibition of 70%.

In turn, `O=C(Nc1ccc(-c2cccc(-c3nc4cc(C(F)(F)F)ccc4[nH]3)c2)cc1)c1csnn1` had an Inhibition of 25%.

Consider `CC(C)(C)c1ccc(NC(=O)c2ccc(CN3CCCN(Cc4cccc(C#N)c4)CC3)cc2)cc1.O=C(O)C(F)(F)F`, for which the Inhibition was 12%.

`COc1ccc(S(=O)(=O)NC2CCN(CCCOc3ccnc4cc(Cl)ccc34)C2)cc1OC` (stereo not drawn) displayed an Inhibition of 56%.

Turning to `N#Cc1cccc(NC(=O)Nc2ccc(-c3csc(-c4nc5ccccc5[nH]4)c3)cc2)c1`, the Inhibition was 97%.

In turn, `CCc1ccnc2c(N3CCCC3=O)cc(C(=O)N[C@@H](Cc3ccccc3)[C@H](O)CNC3CCOCC3)cc12.O=CO` returned an Inhibition of 98%.

`CN(C)CCN(C)Cc1cccc(-c2cccc(NC(=O)c3cccc(C#N)c3)c2)c1.O=C(O)C(F)(F)F` returned an Inhibition of 10%.

In turn, `Cc1ccc(-c2ccc3c(c2)C=C(C(=O)NC2CCN(CCNC(=O)c4cccs4)CC2)CCC3)cc1.O=C(O)C(F)(F)F` gave an Inhibition of 30%.

`Nc1cccc(CNCc2cccc(-c3ccc(-c4nc5cc(C(F)(F)F)ccc5[nH]4)cc3)c2)c1.O=C(O)C(F)(F)F` displayed an Inhibition of 98%.

In turn, `COc1ccc(C(C(=O)NC2CCN(C[C@H](O)c3ccnc4ccc(OC)cc34)CC2)N2CCc3ccccc3C2)cc1` (stereo partly drawn) gave an Inhibition of 30%.

For `CC(=O)N(C)c1cccc(C(=O)Nc2cccc(-c3ccc(-c4nc5cc(C(F)(F)F)ccc5[nH]4)cc3)c2)c1`, the Inhibition was found to be 31%.

In turn, `CN(CCCc1c[nH]c2ccccc12)CC1CCN(C(=O)/C=C/c2ccc(Cl)c(Cl)c2)CC1` yielded an Inhibition of 25%.

Turning to `O=C(NCCCCN1CCN(c2cccc3c2CCCC3)CC1)c1ccc(NC(=O)c2ccc(Cl)cc2)cc1`, the Inhibition is listed as 85%.

Consider `COC(=O)c1cccc(NC(=O)NC2CCN(c3ccnc(Nc4cc(OC)c(OC)c(OC)c4)n3)C2)c1` (stereo not drawn), for which the Inhibition was found to be 68%.

Consider `CCCCCCN1CCC(NCc2cccc(C(F)(F)F)c2)CC1.O=C(O)C(F)(F)F`, for which the Inhibition was found to be 82%.

`Cc1nc(N)nc(N)c1CCCOc1cccc(Cl)c1` yielded an Inhibition of 0%.

`CCOc1cc(C(=O)NCCN2CCCCC2)ccc1-c1nc2cc(Cl)ccc2[nH]1` showed an Inhibition of 8%.

Regarding `O=C(NCCCCN1CCC(c2ccc3ccccc3c2)CC1)c1ccc(NC(=O)c2ccc(Cl)cc2)cc1`, the Inhibition was found to be 93%.

Compound `COc1ccc(CN2CCC(NCc3cccc(-n4ccnc4)c3)CC2)cc1.O=C(O)C(F)(F)F` registered an Inhibition of 93%.

As to `CCCCCC1c2[nH]c3ccccc3c2CCN1C(=O)OCc1ccccc1` (stereo not drawn), the Inhibition is 68%.

`COc1ccc2nccc(NC(=O)N3CCC(NCc4cc5c(F)ccc(F)c5[nH]4)CC3)c2n1.O=C(O)C(=O)O`: the Inhibition is given as 40%.

`CCCCc1ccc(Cc2cnc3nc(N)nc(N)c3c2C)cc1`: the Inhibition turned out to be 5%.

For the compound `CCc1ccc(C2CCN(CCCCNC(=O)c3ccc(-c4ccc(C(F)(F)F)cc4)cc3)CC2)c(OCCO)c1.Cl`, the Inhibition was 69%.

In turn, `CN(Cc1cccc(F)c1)C1CCN(c2cc(NC(=O)c3ccc(F)cc3)ccn2)C1.O=C(O)C(F)(F)F` (stereo not drawn) yielded an Inhibition of 14%.

`CC(C)CNCc1ccc(-c2ccccc2CNC2CCN(Cc3ccccc3)CC2)cc1.O=C(O)C(F)(F)F` showed an Inhibition of 41%.

`OC1=C2C(=Nc3ccccc3SC2c2cccs2)c2ccccc21` (stereo not drawn): the Inhibition was found to be 93%.

The compound `Cl.Oc1ccc(C2CNCCc3c2cc(O)c(OCc2ccccc2)c3Cl)cc1` (stereo not drawn) registered an Inhibition of 8%.

Compound `Cl.N#Cc1ccc2c(c1)CCN(CCC1CCC(NC(=O)/C=C/c3ccc(Cl)c(Cl)c3)CC1)CC2` (stereo not drawn) registered an Inhibition of 51%.

Source of the values: ChEMBL document CHEMBL1157539, “Thousands of chemical starting points for antimalarial lead identification” (Nature, 2010).
